Experimental data from PubChem BioAssay AID1347418 (Sanford-Burnham Center for Chemical Genomics, 2020).
About 750 (58%) of roughly 1,300 compounds were called active. The list shows a part of the results. A number with no mark means an inactive call.

Each molecule was assayed against Sulfhydryl oxidase 1 (Homo sapiens) (UniProt O00391) (assay: QSOX1 enzyme inhibitors, primary screen, biochemical, ROS-Glo H2O2 luminescence, HTS (AID 1347418)). Conditions: recombinant QSOX1, ROS-Glo H2O2 luminescence; at 12.5 µM; stronger effect = higher value; active = any value above zero.
Sulfhydryl oxidase 1 (Homo sapiens), sequence (O00391 whole entry, looked up): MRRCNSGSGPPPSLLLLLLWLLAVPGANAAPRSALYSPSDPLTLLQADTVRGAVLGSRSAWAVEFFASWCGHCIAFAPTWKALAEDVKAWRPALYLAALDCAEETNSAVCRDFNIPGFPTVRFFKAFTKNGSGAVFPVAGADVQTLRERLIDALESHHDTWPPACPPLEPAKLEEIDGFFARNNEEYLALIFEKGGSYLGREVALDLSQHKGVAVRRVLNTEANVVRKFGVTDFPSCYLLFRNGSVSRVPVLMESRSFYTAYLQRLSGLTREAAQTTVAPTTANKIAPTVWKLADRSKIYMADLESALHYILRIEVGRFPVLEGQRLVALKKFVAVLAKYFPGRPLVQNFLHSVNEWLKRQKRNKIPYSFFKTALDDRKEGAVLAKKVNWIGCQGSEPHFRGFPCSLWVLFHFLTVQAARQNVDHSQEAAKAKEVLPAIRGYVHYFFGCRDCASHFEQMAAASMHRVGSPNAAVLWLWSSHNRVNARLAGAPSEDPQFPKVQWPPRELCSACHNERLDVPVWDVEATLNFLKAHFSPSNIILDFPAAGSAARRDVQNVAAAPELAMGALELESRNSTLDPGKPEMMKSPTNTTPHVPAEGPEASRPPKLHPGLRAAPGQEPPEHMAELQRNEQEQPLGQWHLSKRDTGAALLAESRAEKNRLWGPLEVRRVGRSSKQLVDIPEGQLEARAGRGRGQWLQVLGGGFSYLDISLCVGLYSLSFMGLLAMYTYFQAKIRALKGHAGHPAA
`O=C(O)C1=CC(=C(c2ccc(O)c(C(=O)O)c2)c2ccc(O)c(C(=O)O)c2)C=CC1=O` was tested, and the inhibition was 17.4% (active).
`NCCSSCCN` was tested, and the inhibition was 10.5% (active).
`O=C1NC(=O)C(c2ccccc2[N+](=O)[O-])=C1Nc1ccc(O)c(Cl)c1` was tested, and the inhibition was 35.4% (active).
In the case of `O=C(c1ccc(Cl)cc1)N1CCN(c2ccc([N+](=O)[O-])c3ncccc23)CC1`, the inhibition is reported as 1.5% (active).
For `N[C@@H](Cc1ccc(F)cc1)C(=O)O`, the inhibition was 0.8% (active).
For `CC(C)NC[C@H](O)COc1ccc(CC(N)=O)cc1`, the inhibition was 5.2% (active).
In the case of `OC(CCN1CCCCC1)(c1ccccc1)C1CCCCC1` (stereo not drawn), the inhibition is reported as -2.5%.
`C=CCN1CCc2c(cc(O)c(O)c2Br)[C@@H](c2ccccc2)C1` was tested, and the inhibition was 26.8% (active).
`N[C@H](C(=O)O)[C@H](Cc1ccccc1)C(=O)O` was tested, and the inhibition was 0.5% (active).
With `NC(=O)c1ccccc1` the inhibition was 7.2% (active).
`CNCCc1cnc(CCC(c2ccccc2)c2ccccc2)[nH]1` gave an inhibition of -2.3%.
In the case of `OC1(c2ccc(Cl)cc2)CCN(Cc2c[nH]c3ccccc23)CC1`, the inhibition is reported as -1.5%.
Molecule `[Li+]` has an inhibition of 0%.
`CN(C)c1cc2c(Nc3ccc4c(cnn4Cc4ccccc4)c3)ncnc2cn1` was tested, and the inhibition was -0.7%.
In the case of `NC(N)=NCc1cccc(I)c1`, the inhibition is reported as 3.9% (active).
`O=C1N=C(O)C(c2ccccc2)(c2ccccc2)N1` gave an inhibition of -3.8%.
`NNCCc1ccccc1` was tested, and the inhibition was -0.4%.
`CCc1c(C)[nH]c2c1C(=O)C(CN1CCOCC1)CC2` (stereo not drawn) gave an inhibition of -0.8%.
`CC(C)C[C@H](NC(=O)[C@H](O)[C@H](N)Cc1ccccc1)C(=O)O` was tested, and the inhibition was 9.6% (active).
`CN=c1nc(-c2ccccc2)n(-c2ccccc2)s1` showed an inhibition of -4.5%.
For `CC#CCOC(=O)c1c(C)nc2sc3c(c2c1N)CCC(O)C3` (stereo not drawn), the inhibition was 1.6% (active).
In the case of `CC(CCc1ccc(O)cc1)NCCc1ccc(O)c(O)c1` (stereo not drawn), the inhibition is reported as 17.1% (active).
With `NC(N)=N[C@@H](CCC(=O)O)C(=O)O` the inhibition was 0.9% (active).
For `CC(=O)Nc1nnc(S(N)(=O)=O)s1`, the inhibition was 0.8% (active).
`COc1ccc(NC(=O)c2ccc(-c3ccc(-c4noc(C)n4)cc3C)cc2)cc1N1CCN(C)CC1` gave an inhibition of -1.1%.
`CCn1nc(C(=O)O)c(=O)c2cc3c(cc21)OCO3` was tested, and the inhibition was 3.1% (active).
For `CN(C)CCCN1c2ccccc2CCc2ccc(Cl)cc21`, the inhibition was 2.6% (active).
In the case of `O=C1NC(=O)c2cc(Nc3ccccc3)c(Nc3ccccc3)cc21`, the inhibition is reported as 44.9% (active).
`Nc1nc(Cl)nc2c1ncn2[C@@H]1O[C@H](CO)[C@H](O)C1O` (stereo partly drawn) showed an inhibition of -0.3%.
In the case of `CC(C)N(CCC(=O)c1ccc2ccccc2c1)Cc1ccccc1`, the inhibition is reported as -1.7%.
For `Cc1ccc(N(CC2=NCCN2)c2cccc(O)c2)cc1`, the inhibition was 34.7% (active).
For `c1ccc(-c2ccccn2)nc1`, the inhibition was 7.3% (active).
In the case of `COc1cc(C(O)CO)ccc1O` (stereo not drawn), the inhibition is reported as 4.8% (active).
For `Cn1c(=O)c2[nH]c(-c3ccc(S(=O)(=O)O)cc3)nc2n(C)c1=O`, the inhibition was -2.4%.
For `CCCCc1oc2ccccc2c1C(=O)c1cc(I)c(OCCN(CC)CC)c(I)c1`, the inhibition was -1%.
In the case of `CCO/C([O-])=N/c1c[n+](N2CCOCC2)no1`, the inhibition is reported as -1.5%.
Molecule `NC1(C(=O)O)CCCCC1` has an inhibition of -3.9%.
`COc1ccccc1N1CCN(CCCCN2C(=O)c3ccccc3C2=O)CC1` was tested, and the inhibition was 3.6% (active).
In the case of `O=C(O)c1cc([N+](=O)[O-])ccc1NCCCc1ccccc1`, the inhibition is reported as 2.3% (active).
In the case of `O=C(c1ccc(F)cc1)C1CCN(CCn2c(=O)[nH]c3ccccc3c2=O)CC1`, the inhibition is reported as 1.5% (active).
For `CC(C)[C@@H]1CC[C@@H](C)C[C@@H]1P(=O)(c1ccccc1)c1ccccc1`, the inhibition was 2.9% (active).
With `COc1cc2nc(N3CCCN(C)CC3)nc(NC3CCN(Cc4ccccc4)CC3)c2cc1OC` the inhibition was 1.5% (active).
`CCN(CC)CCOCCOC(=O)C1(c2ccccc2)CCCC1` was tested, and the inhibition was 6.3% (active).
`Cc1ccc(S(=O)(=O)NC(=O)NN2CCCCCC2)cc1` was tested, and the inhibition was 4.7% (active).
With `NC[C@@H]1O[C@H](C23CC4CC(CC(C4)C2)C3)Cc2c1ccc(O)c2O` the inhibition was 17.8% (active).
`C1CCc2nnnn2CC1` gave an inhibition of -0.2%.
`C[C@]12CC[C@@H]3c4ccc(O)cc4C[C@@H](CCCCCCCCCS(=O)CCCC(F)(F)C(F)(F)F)[C@H]3[C@@H]1CC[C@@H]2O` (stereo partly drawn) was tested, and the inhibition was -4.8%.
`N[C@H](CO)C(=O)O` was tested, and the inhibition was 1.4% (active).
